From PubChem BioAssay (NCI)
About 83,000 compounds went through this panel and 20% of them were active in at least one assay; those are over-represented in the sample as a whole.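 Growth was measured after 48 h exposure to one concentration of compound in 96-well plates. Values under 10 count as active.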 Unmarked numbers belong to inactive results. The source made the active and inactive calls.

Experiments:
Assay in all cases: NCI-60 one-dose screen, 48 h (100 = growth as untreated, 0 = no growth, -100 = all killed)
Conditions in all cases: 10 µM unless noted
NCI-H23 lung = tested on: NCI-H23 lung
NCI-H226 lung = tested on: NCI-H226 lung
NCI-H322M lung = tested on: NCI-H322M lung
HOP-62 NSCLC = tested on: HOP-62 NSCLC
NCI-H460 lung = tested on: NCI-H460 lung
NCI-H522 lung = tested on: NCI-H522 lung
A549/ATCC NSCLC = tested on: A549/ATCC NSCLC
786-0 renal = tested on: 786-0 renal
COLO 205 colon = tested on: COLO 205 colon
DU-145 prostate = tested on: DU-145 prostate
K-562 leukemia = tested on: K-562 leukemia
MALME-3M melanoma = tested on: MALME-3M melanoma
MDA-MB-231 breast = tested on: MDA-MB-231 breast
RXF 393 renal = tested on: RXF 393 renal
SF-268 CNS = tested on: SF-268 CNS
SF-295 CNS = tested on: SF-295 CNS
SF-539 CNS = tested on: SF-539 CNS
UACC-257 melanoma = tested on: UACC-257 melanoma
M14 melanoma = tested on: M14 melanoma
HCT-15 colon = tested on: HCT-15 colon

Structure (SMILES): O=C(Oc1ccc[nH]c1=O)c1cccc(Cl)c1
- growth (NCI-H23 lung): 95.6%
- growth (NCI-H226 lung): 109%
- growth (NCI-H322M lung): 99.9%
- growth (HOP-62 NSCLC): 90.5%
- growth (NCI-H460 lung): 100%
- growth (NCI-H522 lung): 95.3%
- growth (A549/ATCC NSCLC): 101%
- growth (786-0 renal): 90.7%
- growth (COLO 205 colon): 84.4%
- growth (DU-145 prostate): 113%
- growth (K-562 leukemia): 104%
- growth (MALME-3M melanoma): 104%
- growth (MDA-MB-231 breast): 103%
- growth (RXF 393 renal): 163%
- growth (SF-268 CNS): 101%
- growth (SF-295 CNS): 108%
- growth (SF-539 CNS): 88.2%
- growth (UACC-257 melanoma): 113%
- growth (M14 melanoma): 95.8%
- growth (HCT-15 colon): 91.2%

Structure (SMILES): Cc1ccc2c(c1)O/C(=C\c1ccc([N+](=O)[O-])o1)C2=O
- growth (NCI-H23 lung): 56.2%
- growth (NCI-H226 lung): 78.9%
- growth (NCI-H322M lung): 68.6%
- growth (HOP-62 NSCLC): 69.6%
- growth (NCI-H460 lung): 25.4%
- growth (NCI-H522 lung): -66% (active)
- growth (A549/ATCC NSCLC): 55.4%
- growth (786-0 renal): 5.37% (active)
- growth (COLO 205 colon): -41.8% (active)
- growth (DU-145 prostate): -1.53% (active)
- growth (K-562 leukemia): 2.06% (active)
- growth (MALME-3M melanoma): -10.5% (active)
- growth (MDA-MB-231 breast): 48.4%
- growth (RXF 393 renal): -23.5% (active)
- growth (SF-268 CNS): 29.3%
- growth (SF-295 CNS): 94.3%
- growth (SF-539 CNS): 44.5%
- growth (UACC-257 melanoma): 68.3%
- growth (M14 melanoma): 55.8%
- growth (HCT-15 colon): 4.4% (active)

Structure (SMILES): C=CC1=C(C(=O)O)N2C(=O)[C@@H](NC(=O)/C(=N\O)c3csc(N)n3)[C@H]2SC1 (stereo in doubt)
- growth (NCI-H23 lung): 96%
- growth (NCI-H226 lung): 101%
- growth (NCI-H322M lung): 109%
- growth (HOP-62 NSCLC): 105%
- growth (NCI-H460 lung): 105%
- growth (NCI-H522 lung): 106%
- growth (A549/ATCC NSCLC): 99.4%
- growth (786-0 renal): 105%
- growth (COLO 205 colon): 103%
- growth (DU-145 prostate): 113%
- growth (K-562 leukemia): 104%
- growth (MALME-3M melanoma): 111%
- growth (MDA-MB-231 breast): 105%
- growth (RXF 393 renal): 117%
- growth (SF-268 CNS): 108%
- growth (SF-295 CNS): 104%
- growth (SF-539 CNS): 95.2%
- growth (UACC-257 melanoma): 96.3%
- growth (M14 melanoma): 114%
- growth (HCT-15 colon): 105%

Structure (SMILES): O=c1cc(-c2cccnc2)oc2c1ccc1ccccc12
- growth (NCI-H23 lung): 69.9%
- growth (NCI-H226 lung): 91.5%
- growth (NCI-H322M lung): 117%
- growth (HOP-62 NSCLC): 88.6%
- growth (NCI-H460 lung): 70.4%
- growth (NCI-H522 lung): 62%
- growth (A549/ATCC NSCLC): 65.6%
- growth (786-0 renal): 81.3%
- growth (COLO 205 colon): 80.5%
- growth (DU-145 prostate): 88.6%
- growth (K-562 leukemia): 53.9%
- growth (MALME-3M melanoma): 156%
- growth (MDA-MB-231 breast): 70.7%
- growth (RXF 393 renal): 68%
- growth (SF-268 CNS): 54.8%
- growth (SF-295 CNS): 70.1%
- growth (SF-539 CNS): 54.6%
- growth (UACC-257 melanoma): 82.9%
- growth (M14 melanoma): 103%
- growth (HCT-15 colon): 72.7%

Structure (SMILES): CO[C@H]1CC(O[C@@H]2/C(C)=C/C[C@@H]3C[C@@H](C[C@]4(CC[C@H](C)[C@@H](C5CCCCC5)O4)O3)OC(=O)[C@@H]3C=C(C)/C(=N/O)[C@H]4OC/C(=C\C=C\[C@@H]2C)[C@]43O)O[C@@H](C)C1O (stereo not given in full)
- growth (NCI-H23 lung): -76.2% (active)
- growth (NCI-H226 lung): -84.2% (active)
- growth (NCI-H322M lung): -78% (active)
- growth (HOP-62 NSCLC): -88.8% (active)
- growth (NCI-H460 lung): -82.3% (active)
- growth (NCI-H522 lung): -73.4% (active)
- growth (A549/ATCC NSCLC): -82.9% (active)
- growth (786-0 renal): -91.1% (active)
- growth (COLO 205 colon): -79.4% (active)
- growth (DU-145 prostate): -96.1% (active)
- growth (K-562 leukemia): -36.7% (active)
- growth (MALME-3M melanoma): -46.3% (active)
- growth (MDA-MB-231 breast): -89% (active)
- growth (RXF 393 renal): -97.2% (active)
- growth (SF-268 CNS): -92.2% (active)
- growth (SF-295 CNS): -89.5% (active)
- growth (SF-539 CNS): -68.8% (active)
- growth (UACC-257 melanoma): -81.6% (active)
- growth (M14 melanoma): -81.4% (active)
- growth (HCT-15 colon): -75.1% (active)

Structure (SMILES): COC(=O)C[C@@H]1CC=CC(=O)/C1=C(O)/C=C/c1ccccc1
- growth (NCI-H23 lung): -43.4% (active)
- growth (NCI-H226 lung): -40.6% (active)
- growth (NCI-H322M lung): -14.4% (active)
- growth (HOP-62 NSCLC): -42.8% (active)
- growth (NCI-H460 lung): -42.5% (active)
- growth (NCI-H522 lung): -64.2% (active)
- growth (A549/ATCC NSCLC): -0.275% (active)
- growth (786-0 renal): -77.5% (active)
- growth (COLO 205 colon): -57.2% (active)
- growth (DU-145 prostate): -28.4% (active)
- growth (K-562 leukemia): 3.07% (active)
- growth (MALME-3M melanoma): -60% (active)
- growth (MDA-MB-231 breast): -63% (active)
- growth (RXF 393 renal): -83.6% (active)
- growth (SF-268 CNS): 22.3%
- growth (SF-295 CNS): -14.6% (active)
- growth (SF-539 CNS): -39.1% (active)
- growth (UACC-257 melanoma): -39.3% (active)
- growth (M14 melanoma): -70.2% (active)
- growth (HCT-15 colon): -53.9% (active)

Structure (SMILES): O=[N+]([O-])c1ccc(Oc2cccc(C(F)(F)F)c2)c([N+](=O)[O-])c1
- growth (NCI-H23 lung): 27.7%
- growth (NCI-H226 lung): 47.6%
- growth (NCI-H322M lung): 90.3%
- growth (HOP-62 NSCLC): 101%
- growth (NCI-H460 lung): 95.6%
- growth (NCI-H522 lung): -16% (active)
- growth (A549/ATCC NSCLC): 97.2%
- growth (786-0 renal): 47.5%
- growth (COLO 205 colon): 2.36% (active)
- growth (DU-145 prostate): 95.2%
- growth (K-562 leukemia): 11.2%
- growth (MALME-3M melanoma): 52.3%
- growth (MDA-MB-231 breast): 19.7%
- growth (RXF 393 renal): 53.6%
- growth (SF-268 CNS): 32.2%
- growth (SF-295 CNS): 108%
- growth (SF-539 CNS): 36.9%
- growth (UACC-257 melanoma): 53.7%
- growth (M14 melanoma): 9.6% (active)
- growth (HCT-15 colon): 19%

Structure (SMILES): Nc1c2ccccc2nc2ccccc12 (tested in a mixture with another compound)
- growth (NCI-H23 lung): 19.2%
- growth (NCI-H226 lung): 11%
- growth (NCI-H322M lung): 29.8%
- growth (HOP-62 NSCLC): 25.8%
- growth (NCI-H460 lung): 4.41% (active)
- growth (NCI-H522 lung): -22.3% (active)
- growth (A549/ATCC NSCLC): 4.37% (active)
- growth (786-0 renal): 32.5%
- growth (COLO 205 colon): 2.36% (active)
- growth (DU-145 prostate): 19.4%
- growth (K-562 leukemia): 15.3%
- growth (MALME-3M melanoma): 27%
- growth (MDA-MB-231 breast): 15.9%
- growth (RXF 393 renal): -2.81% (active)
- growth (SF-268 CNS): 19.2%
- growth (SF-295 CNS): 24.4%
- growth (SF-539 CNS): 27.5%
- growth (UACC-257 melanoma): -11.3% (active)
- growth (M14 melanoma): 17.1%
- growth (HCT-15 colon): 14.7%
